In PubChem BioAssay AID1159580 (chemical genetic matrix, 2015):
Among all 5,500 compounds or so, about 2,000 (36%) were called active. Roughly 18% stayed inconclusive and do not appear here. Cut-off read from the data, not from the text of the source: active = normalized growth mostly below about 0.91 (no sharp cut-off); inconclusive = no clear call, values can overlap the other calls; inactive = mostly above about 0.92. The list shows a part of the results.

Experiment: chemical genetic growth profiling, strain panel (AID 1159580);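 note: tested at 20 µM; growth read once vehicle control cultures reached saturation at 30 °C; 1 = growth at the plate median or of vehicle wells; lower values mean less growth of the strain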
Conditions: S. cerevisiae deletion strains, growth OD

Measured: normalized growth

CC(=O)OC1CC[C@@]2(C)C(CCC3C2CC[C@]2(C)C(C4=CC(=O)OC4)C(OC(C)=O)CC32O)C1 (stereo not given in full)
inactive: locus YAL013W, strain DEP1, hits give low values 0.988 | locus YAL021C, strain ccr4, hits give low values 0.989 | locus YAL026C, strain drs2, hits give low values 0.979 | locus YAL030W, strain snc1, hits give low values 0.998 | locus YBL061C, strain skt5, hits give low values 0.994 | locus YBR009C, strain hhf1, hits give low values 1 | locus YBR023C, strain chs3, hits give low values 0.995 | locus YBR171W, strain sec66, hits give low values 0.987 | locus YBR229C, strain ROT2, hits give low values 0.997 | locus YBR231C, strain swc5, hits give low values 0.979 | locus YBR279W, strain paf1, hits give low values 0.984 | locus YCL011C, strain gbp2, hits give low values 0.972 | locus YCL016C, strain dcc1, hits give low values 0.971 | locus YCL029C, strain bik1, hits give low values 1.01 | locus YCL069W, strain vba3, hits give low values 0.999 | locus YCR088W, strain abp1, hits give low values 0.999 | locus YDL005C, strain med2, hits give low values 0.972 | locus YDL035C, strain GPR1, hits give low values 1.01 | locus YDL040C, strain nat1, hits give low values 0.99 | locus YDL074C, strain BRE1, hits give low values 0.972 | locus YDL101C, strain DUN1, hits give low values 1 | locus YDL134C, strain PPH21, hits give low values 1.03 | locus YDL185W, strain tfp1, hits give low values 1.02 | locus YDL192W, strain arf1, hits give low values 1 | locus YDR001C, strain nth1, hits give low values 0.986 | locus YDR069C, strain doa4, hits give low values 0.942 | locus YDR101C, strain arx1, hits give low values 1.01 | locus YDR137W, strain rgp1, hits give low values 0.986 | locus YDR159W, strain sac3, hits give low values 1.03 | locus YDR162C, strain NBP2, hits give low values 1 | locus YDR195W, strain ref2 0.951 | locus YDR297W, strain sur2, hits give low values 0.989 | locus YDR318W, strain mcm21, hits give low values 0.992 | locus YDR334W, strain swr1, hits give low values 0.976 | locus YDR335W, strain msn5, hits give low values 0.978 | locus YDR388W, hits give low values 1.01 | locus YDR392W, strain spt3, hits give low values 1.01 | locus YDR502C, strain sam2, hits give low values 0.994 | locus YEL003W, strain gim4, hits give low values 0.988 | locus YEL037C, strain rad23, hits give low values 0.997 | locus YEL061C, strain CIN8 (second series), hits give low values 0.985 | locus YEL061C, strain CIN8, hits give low values 0.997 | locus YER015W, strain faa2, hits give low values 0.983 | locus YER016W, strain bim1, hits give low values 0.965 | locus YER110C, hits give low values 1.01 | locus YER111C, strain swi4, hits give low values 0.978 | locus YER155C, strain BEM2 (second series), hits give low values 1.01 | locus YER155C, strain BEM2, hits give low values 0.996 | locus YER167W, strain BCK2, hits give low values 0.997 | locus YFR010W, strain ubp6, hits give low values 1 | locus YGL078C, strain dbp3, hits give low values 1 | locus YGL086W, strain mad1, hits give low values 1 | locus YGL167C, strain pmr1, hits give low values 0.982 | locus YGL173C, strain kem1, hits give low values 0.987 | locus YGL227W, strain vid30, hits give low values 0.98 | locus YGL240W, strain doc1, hits give low values 0.99 | locus YGL248W, strain PDE1, hits give low values 0.995 | locus YGL253W, strain hxk2, hits give low values 0.964 | locus YGR135W, strain pre9, hits give low values 1.01 | locus YGR229C, strain SMI1, hits give low values 0.976 | locus YGR252W, strain gcn5, hits give low values 0.993 | locus YHR013C, strain ard1, hits give low values 0.943 | locus YHR027C, strain rpn1, hits give low values 0.97 | locus YHR079C, strain IRE1 (second series), hits give low values 1 | locus YHR094C, strain hxt1, hits give low values 1 | locus YHR129C, strain ARP1, hits give low values 1 | locus YHR142W, strain chs7, hits give low values 0.958 | locus YHR200W, strain rpn10, hits give low values 1.01 | locus YIL066C, strain RNR3, hits give low values 1.01 | locus YIL073C, strain SPO22, hits give low values 1.04 | locus YIL125W, strain kgd1, hits give low values 1.02 | locus YIR030C, strain dcg1, hits give low values 1 | locus YJL092W, strain hpr5, hits give low values 0.986 | locus YJL095W, strain BCK1 (second series), hits give low values 0.993 | locus YJL095W, strain BCK1, hits give low values 0.999 | locus YJL115W, strain asf1, hits give low values 0.959 | locus YJL129C, strain trk1, hits give low values 0.956 | locus YJL134W, strain LCB3, hits give low values 0.995 | locus YJL154C, strain vps35, hits give low values 0.975 | locus YJL164C, strain tpk1, hits give low values 1 | locus YJL166W, strain qcr8, hits give low values 0.957 | locus YJL168C, strain set2, hits give low values 1.01 | locus YJL187C, strain SWE1 (second series), hits give low values 0.99 | locus YJL187C, strain SWE1, hits give low values 0.982 | locus YJR075W, strain HOC1, hits give low values 0.997 | locus YKL009W, strain mrt4, hits give low values 1.01 | locus YKL068W, hits give low values 1.01 | locus YKL085W, strain MDH1 (second series), hits give low values 1.01 | locus YKL085W, strain MDH1, hits give low values 1.01 | locus YKL160W, strain elf1, hits give low values 0.975 | locus YKR001C, strain vps1, hits give low values 1.01 | locus YKR026C, strain gcn3, hits give low values 0.993 | locus YKR091W, strain srl3, hits give low values 0.974 | locus YLL001W, strain dnm1, hits give low values 0.998 | locus YLL026W, hits give low values 0.983 | locus YLL041C, strain sdh2, hits give low values 1 | locus YLR027C, strain aat2, hits give low values 0.983 | locus YLR039C, strain RIC1, hits give low values 1.02 | locus YLR058C, strain SHM2, hits give low values 1 | locus YLR102C, strain apc9, hits give low values 1.01 | locus YLR221C, strain rsa3, hits give low values 0.997 | locus YLR258W, strain gsy2, hits give low values 0.979 | locus YLR262C, strain YPT6 (second series), hits give low values 0.974 | locus YLR262C, strain YPT6, hits give low values 1.03 | locus YLR268W, strain sec22, hits give low values 1.01 | locus YLR320W, strain mms22, hits give low values 1.01 | locus YLR342W, strain FKS1 (second series), hits give low values 0.986 | locus YLR342W, strain FKS1, hits give low values 1.01 | locus YLR357W, strain rsc2, hits give low values 0.967 | locus YLR370C, strain arc18, hits give low values 0.974 | locus YLR371W, strain rom2, hits give low values 0.996 | locus YLR384C, strain iki3, hits give low values 0.971 | locus YLR418C, strain cdc73, hits give low values 1.03 | locus YML016C, strain PPZ1, hits give low values 1 | locus YML032C, strain rad52, hits give low values 1.01 | locus YML120C, strain ndi1, hits give low values 0.996 | locus YML124C, strain tub3, hits give low values 1.01 | locus YMR058W, strain fet3, hits give low values 0.977 | locus YMR078C, strain ctf18, hits give low values 1.02 | locus YMR125W, strain sto1, hits give low values 0.977 | locus YMR129W, hits give low values 0.981 | locus YMR205C, strain PFK2, hits give low values 0.994 | locus YMR223W, strain ubp8, hits give low values 1 | locus YMR231W, strain pep5, hits give low values 0.99 | locus YMR307W, strain GAS1, hits give low values 1.02 | locus YNL067W, strain RPL9B, hits give low values 1.01 | locus YNL071W, strain lat1, hits give low values 0.999 | locus YNL153C, strain GIM3, hits give low values 1 | locus YNL209W, strain ssb2, hits give low values 0.996 | locus YNL233W, strain BNI4, hits give low values 0.989 | locus YNL248C, strain rpa49, hits give low values 0.946 | locus YNL250W, strain rad50, hits give low values 1.02 | locus YNL271C, strain bni1, hits give low values 1.01 | locus YNL298W, strain CLA4, hits give low values 1.04 | locus YNL307C, strain MCK1, hits give low values 1.03 | locus YNL322C, strain KRE1 (second series), hits give low values 0.971 | locus YNR049C, strain mso1, hits give low values 0.959 | locus YNR052C, strain pop2, hits give low values 0.999 | locus YOL006C, strain TOP1, hits give low values 1.04 | locus YOL012C, strain htz1 0.875 | locus YOL147C, strain pex11, hits give low values 1.01 | locus YOR001W, strain rrp6, hits give low values 1.03 | locus YOR061W, strain CKA2, hits give low values 1.01 | locus YOR069W, strain VPS5, hits give low values 0.999 | locus YOR070C, strain gyp1, hits give low values 0.995 | locus YOR080W, strain dia2, hits give low values 0.973 | locus YOR083W, strain WHI5, hits give low values 0.977 | locus YOR106W, strain vam3, hits give low values 0.956 | locus YOR136W, strain idh2, hits give low values 1.02 | locus YOR144C, strain elg1, hits give low values 1.02 | locus YOR184W, strain ser1, hits give low values 1.02 | locus YOR265W, strain rbl2, hits give low values 0.999 | locus YOR270C, strain vph1, hits give low values 0.965 | locus YOR290C, strain snf2, hits give low values 0.955 | locus YOR316C, strain cot1, hits give low values 1.02 | locus YPL051W, strain arl3, hits give low values 0.98 | locus YPL078C, strain atp4, hits give low values 0.977 | locus YPL106C, strain sse1, hits give low values 0.997 | locus YPL240C, strain hsp82, hits give low values 0.982 | locus YPR119W, strain clb2, hits give low values 1.01 | locus YPR141C, strain kar3, hits give low values 1 | locus YPR163C, strain tif3, hits give low values 1.02 | locus YPR167C, strain met16, hits give low values 0.999 | strain wtn01, hits give low values 1.01
active: locus YBR021W, strain FUR4, hits give low values 0.837
